Data from PubChem BioAssay (Tox21).
Results filed as inconclusive are left out. Calls of active or inactive are those of the source. Unless noted, calls come from the whole dose curve; as a rule, active = well fitted curve in the direction sought with a large enough effect in the repeat runs; inconclusive = weak or mixed curves; inactive = no such curve, though single readings can be large; an effect the other way counts as inactive or inconclusive.

Key:
[1] = qHTS assay to identify small molecule antagonists of the estrogen receptor alpha (ER-alpha) signaling pathway using the BG1 cell line in the presence of 0.1 nM 17-beta-estradiol - cell viability counter screen (AID 1259241); note: nearly all actives have a fitted effect of over 40% in size
How it was run: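 Viability in VM7Luc4E2 cells after 22 hr compound exposure under 0.1 nM 17beta-estradiol stimulation, by CellTiter-Fluor.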

[2] = molecular target: Estrogen receptor (Homo sapiens) (UniProt P03372); assay: qHTS assay to identify small molecule antagonists of the estrogen receptor alpha (ER-alpha) signaling pathway using the BG1 cell line in the presence of 0.1 nM 17-beta-estradiol (AID 1259244); note: nearly all actives have a fitted effect of over 50% in size
Sequence of Estrogen receptor (Homo sapiens) (P03372 whole entry, looked up): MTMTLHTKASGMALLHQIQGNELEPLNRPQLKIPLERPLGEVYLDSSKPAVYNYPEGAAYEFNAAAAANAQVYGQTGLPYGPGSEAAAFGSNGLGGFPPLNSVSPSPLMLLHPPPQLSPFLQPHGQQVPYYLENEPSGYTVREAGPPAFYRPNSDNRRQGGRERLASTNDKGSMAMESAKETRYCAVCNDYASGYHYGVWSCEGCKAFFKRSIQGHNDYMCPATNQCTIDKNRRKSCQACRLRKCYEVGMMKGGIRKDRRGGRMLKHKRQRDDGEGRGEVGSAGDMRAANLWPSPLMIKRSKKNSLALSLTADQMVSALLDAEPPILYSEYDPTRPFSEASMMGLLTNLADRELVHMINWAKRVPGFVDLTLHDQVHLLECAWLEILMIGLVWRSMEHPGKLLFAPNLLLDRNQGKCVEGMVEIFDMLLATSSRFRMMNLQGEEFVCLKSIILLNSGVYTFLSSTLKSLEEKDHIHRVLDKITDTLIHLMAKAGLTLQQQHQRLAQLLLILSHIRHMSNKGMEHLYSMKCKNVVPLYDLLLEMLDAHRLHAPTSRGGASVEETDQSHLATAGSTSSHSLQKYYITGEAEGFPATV
How it was run: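 VM7Luc4E2 cells (endogenous full-length ER-alpha, 4×ERE-luciferase), kept 5 days in phenol red-free, charcoal-stripped FBS medium; 4,000 cells/well. Compounds added with 0.1 nM (final) 17beta-estradiol, 22 hr at 37C; luminescence read with ONE-Glo after 30 min.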

[3] = qHTS assay to identify small molecule phospholipidosis (PLD) inducers (AID 1259344; active = well fitted curve in the direction sought with a large enough effect; an effect the other way counts as inactive or inconclusive)
How it was run: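 HepG2 cells on collagen I, attached 4 h at 37 C, were co-treated with compound and LipidTOX Red dye for 24 h at 37 C, then fixed with paraformaldehyde plus Hoechst 33342 and imaged by high-content microscopy for phospholipid accumulation.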

[4] = qHTS assay to identify small molecule HDAC inhibitors (AID 1259364); note: nearly all actives have a fitted effect of over 45% in size; note: potency is the fitted concentration of half-maximal effect; for activity change, negative = inhibition: top concentration of the series differs between compounds
How it was run: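 Wild-type HCT-116 cells, plated overnight at 37 C, exposed to compounds 2 hr at 37 C; luminogenic HDAC-Glo substrate then added 30 min at room temperature. Luminescence reports relative endogenous class I/II HDAC activity.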

[5] = qHTS assay to identify small molecule HDAC inhibitors - cell viability counter screen (AID 1259365); note: series mostly up to about 92 µM; nearly all actives have a fitted effect of over 50% in size
How it was run: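 Cytotoxicity was gauged in wild-type HCT-116 cells after a brief 2hr treatment with DMSO-dissolved compounds at 37C and 5% CO2, using CellTiter-Glo luminescence developed for 30min at room temperature.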

[6] = qHTS assay to identify small molecule agonists of the sonic hedgehog signaling (Shh) pathway - cell viability counter screen (AID 1259366); note: nearly all actives have a fitted effect of over 50% in size
How it was run: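 Stable Gli1-Luc NIH/3T3 clone, 2,000 cells/well. Compound exposure 24hr at 37C. Read-out: CellTiter-Fluor fluorescence.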

[7] = qHTS assay to identify small molecule antagonists of the sonic hedgehog signaling (Shh) pathway - cell viability counter screen (AID 1259367); note: nearly all actives have a fitted effect of over 55% in size
How it was run: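 NIH/3T3-derived Gli1-Luc reporter cells (2,000 per well) rested 4 hr at 37 C, then received DMSO compounds plus conditioned medium. After 23 hr of treatment, CellTiter-Fluor was added for 1 hr at 37C and fluorescence read.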

[8] = qHTS assay to identify small molecule agonists of the sonic hedgehog signaling (Shh) pathway (AID 1259368; calls by dose curve;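 note: NIH/3T3-derived 3T3Gli1-Luc cells carrying a stable Gli1-driven firefly luciferase reporter; series mostly up to about 92 µM; nearly all actives have a fitted effect of over 15% in size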)
How it was run: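 NIH/3T3-derived 3T3Gli1-Luc cells with stably integrated Gli1-driven firefly luciferase, 2,000 cells/well, compounds added after 4 hr. Incubated 24 hr at 37C, 5% CO2; luminescence read after 30 min with luciferase reagent at room temperature.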

[9] = qHTS assay to identify small molecule antagonists of the sonic hedgehog signaling (Shh) pathway (AID 1259369; calls by dose curve; note: nearly all actives have a fitted effect of over 45% in size)
How it was run: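 NIH/3T3-derived Gli1-Luc reporter cells plated 4 h, dosed with compound, then stimulated with conditioned medium for 24 h at 37 C. Firefly luciferase luminescence read after 30 min with detection reagent at room temperature.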

[10] = molecular target: Estrogen receptor beta (Homo sapiens) (UniProt Q92731); assay: qHTS assay to identify small molecule agonists of the estrogen receptor beta (ER-beta) signaling pathway (AID 1259377; active = well fitted activation curve with a large enough effect in the signal ratio in the repeat runs, not every such curve was filed as active; the % refers to the signal ratio)
Sequence of Estrogen receptor beta (Homo sapiens) (Q92731 whole entry, looked up): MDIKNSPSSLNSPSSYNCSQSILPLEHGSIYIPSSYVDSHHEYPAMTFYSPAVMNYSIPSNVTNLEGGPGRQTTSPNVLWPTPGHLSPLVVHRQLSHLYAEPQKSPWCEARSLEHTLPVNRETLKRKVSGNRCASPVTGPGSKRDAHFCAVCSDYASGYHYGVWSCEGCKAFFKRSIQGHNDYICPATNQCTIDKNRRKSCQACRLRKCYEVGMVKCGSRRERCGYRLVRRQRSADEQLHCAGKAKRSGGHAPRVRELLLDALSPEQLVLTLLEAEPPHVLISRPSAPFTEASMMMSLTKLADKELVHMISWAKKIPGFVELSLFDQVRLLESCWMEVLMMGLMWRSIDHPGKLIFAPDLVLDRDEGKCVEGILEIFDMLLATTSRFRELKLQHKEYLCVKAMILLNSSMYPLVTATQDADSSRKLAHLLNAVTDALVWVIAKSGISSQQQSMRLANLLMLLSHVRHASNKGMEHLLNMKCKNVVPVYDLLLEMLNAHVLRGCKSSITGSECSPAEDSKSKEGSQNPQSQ
How it was run: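 Measured by fluorescence intensity from a B/G FRET beta-lactamase substrate (2 h, room temperature) in ER-beta-UAS-bla HEK293T cells treated with DMSO-dissolved compounds for 16 hr at 37C and 5% CO2.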

[11] = molecular target: Estrogen receptor beta (Homo sapiens) (UniProt Q92731); assay: qHTS assay to identify small molecule antagonists of the estrogen receptor beta (ER-beta) signaling pathway (AID 1259378; active = well fitted inhibition curve with a large enough effect in the signal ratio in the repeat runs, not every such curve was filed as active; the % refers to the signal ratio)
How it was run: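 ER-beta-UAS-bla HEK293T (GripTite) cells in 2% charcoal-stripped FBS medium were preincubated 6 hr at 37C, dosed with compound, then stimulated with 1 nM E2 (final) for 16 hr; beta-lactamase reporter read by B/G FRET fluorescence after 2 hr substrate loading.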

[12] = qHTS assay to identify small molecule agonists of the androgen receptor (AR) signaling pathway in the presence of an antagonist - cell viability counter screen (AID 1259379);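 note: MDA-kb2 human breast cancer cells carrying an MMTV luciferase reporter; series mostly up to about 92 µM; nearly all actives have a fitted effect of over 25% in size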
How it was run: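 MDA-kb2 cells (MMTV-luciferase, AR/GR), 3,000/well, 5 h attachment, then 3.0 µM nilutamide (final) and compounds at 15 concentrations. Viability by CellTiter-Fluor fluorescence after 16 h at 37 °C, 0% CO2, in the reporter wells.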

[13] = qHTS assay to identify small molecule agonists of the estrogen receptor beta (ER-beta) signaling pathway - cell viability counter screen (AID 1259380); note: nearly all actives have a fitted effect of over 30% in size; note: potency is the fitted concentration of half-maximal effect
How it was run: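 ER-beta-UAS-bla HEK293T cells in medium with 2% charcoal-stripped FBS, pre-incubated 6 hr, then treated 16 hr at 37C. Cytotoxicity read in the same wells by CellTiter-Glo luminescence after 30 min at room temperature.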

[14] = qHTS assay to identify small molecule antagonists of the estrogen receptor beta (ER-beta) signaling pathway - cell viability counter screen (AID 1259382); note: series mostly up to about 92 µM; nearly all actives have a fitted effect of over 55% in size
How it was run: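 ER-beta-UAS-bla HEK293T cells in 2% charcoal-stripped FBS medium, treated with compound plus 1 nM 17-beta-estradiol for 16 h at 37C. Viability read by CellTiter-Glo luminescence after 30 min at room temperature in the same wells.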

[15] = qHTS assay to identify small molecule agonists or antagonists of the thyroid stimulating hormone receptor (TSHR) signaling pathway - wild type cell line counter screen (AID 1259384; calls by dose curve)
How it was run: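 Wild-type HEK293 cells were plated 18 h at 37 C/5% CO2, pin-dosed with compound plus Ro20-1724 medium, held 30 min at room temperature, then given cAMP-d2 and anti-cAMP-cryptate; fluorescence was read after 1 h. Fifteen concentrations, triplicate.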

[16] = molecular target: Thyrotropin receptor (Homo sapiens) (UniProt P16473); assay: qHTS assay to identify small molecule antagonists of the thyroid stimulating hormone receptor (TSHR) signaling pathway (AID 1259385; calls by dose curve; note: nearly all actives have a fitted effect of over 20% in size)
Sequence of Thyrotropin receptor (Homo sapiens) (P16473 whole entry, looked up): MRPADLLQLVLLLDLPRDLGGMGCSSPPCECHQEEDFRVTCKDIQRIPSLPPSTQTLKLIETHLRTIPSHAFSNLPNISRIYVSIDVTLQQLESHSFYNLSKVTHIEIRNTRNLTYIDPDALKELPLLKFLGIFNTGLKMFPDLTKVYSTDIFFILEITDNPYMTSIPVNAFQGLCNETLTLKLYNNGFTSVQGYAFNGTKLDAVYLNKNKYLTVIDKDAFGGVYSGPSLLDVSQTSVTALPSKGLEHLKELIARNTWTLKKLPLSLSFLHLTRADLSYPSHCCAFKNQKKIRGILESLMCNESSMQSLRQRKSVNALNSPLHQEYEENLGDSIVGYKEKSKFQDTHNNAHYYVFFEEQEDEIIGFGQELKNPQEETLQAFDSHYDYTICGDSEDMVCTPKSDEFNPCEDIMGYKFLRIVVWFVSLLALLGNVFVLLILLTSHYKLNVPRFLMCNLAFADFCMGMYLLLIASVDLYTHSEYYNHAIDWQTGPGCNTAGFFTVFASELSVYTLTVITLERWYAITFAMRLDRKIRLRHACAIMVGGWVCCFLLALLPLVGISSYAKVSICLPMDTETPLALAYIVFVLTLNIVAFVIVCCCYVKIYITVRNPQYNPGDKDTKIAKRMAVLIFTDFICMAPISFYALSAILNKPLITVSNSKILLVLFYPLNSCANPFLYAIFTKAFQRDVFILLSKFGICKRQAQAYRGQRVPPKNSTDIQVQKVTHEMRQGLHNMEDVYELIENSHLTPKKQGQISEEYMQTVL
How it was run: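 TSHR-HEK293 cells were plated and held 18 h at 37C/5% CO2, then given compound plus Ro20-1724 and stimulated with TSH at 1.5 ng/mL final. After 30 min at room temperature, cAMP was detected with cAMP-d2/anti-cAMP-cryptate (1 h) by fluorescence.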

[17] = qHTS assay to identify small molecule antagonists of the androgen receptor (AR) signaling pathway using the MDA cell line in the presence of 0.5 nM R1881 - cell viability counter screen (AID 1259242); note: nearly all actives have a fitted effect of over 45% in size
How it was run: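 MDA-kb2 cells (MMTV-luciferase, AR/GR responsive) were treated with compounds plus 0.5 nM R1881 (final) for 16 hr at 37C, 0% CO2. Viability was then read in the same wells as live-cell protease fluorescence (CellTiter-Fluor, 30 min).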

[18] = molecular target: Androgen receptor (Homo sapiens) (UniProt P10275); assay: qHTS assay to identify small molecule antagonists of the androgen receptor (AR) signaling pathway using the MDA cell line in the presence of 0.5 nM R1881 (AID 1259243); note: nearly all actives have a fitted effect of over 50% in size
Sequence of Androgen receptor (Homo sapiens) (P10275 whole entry, looked up): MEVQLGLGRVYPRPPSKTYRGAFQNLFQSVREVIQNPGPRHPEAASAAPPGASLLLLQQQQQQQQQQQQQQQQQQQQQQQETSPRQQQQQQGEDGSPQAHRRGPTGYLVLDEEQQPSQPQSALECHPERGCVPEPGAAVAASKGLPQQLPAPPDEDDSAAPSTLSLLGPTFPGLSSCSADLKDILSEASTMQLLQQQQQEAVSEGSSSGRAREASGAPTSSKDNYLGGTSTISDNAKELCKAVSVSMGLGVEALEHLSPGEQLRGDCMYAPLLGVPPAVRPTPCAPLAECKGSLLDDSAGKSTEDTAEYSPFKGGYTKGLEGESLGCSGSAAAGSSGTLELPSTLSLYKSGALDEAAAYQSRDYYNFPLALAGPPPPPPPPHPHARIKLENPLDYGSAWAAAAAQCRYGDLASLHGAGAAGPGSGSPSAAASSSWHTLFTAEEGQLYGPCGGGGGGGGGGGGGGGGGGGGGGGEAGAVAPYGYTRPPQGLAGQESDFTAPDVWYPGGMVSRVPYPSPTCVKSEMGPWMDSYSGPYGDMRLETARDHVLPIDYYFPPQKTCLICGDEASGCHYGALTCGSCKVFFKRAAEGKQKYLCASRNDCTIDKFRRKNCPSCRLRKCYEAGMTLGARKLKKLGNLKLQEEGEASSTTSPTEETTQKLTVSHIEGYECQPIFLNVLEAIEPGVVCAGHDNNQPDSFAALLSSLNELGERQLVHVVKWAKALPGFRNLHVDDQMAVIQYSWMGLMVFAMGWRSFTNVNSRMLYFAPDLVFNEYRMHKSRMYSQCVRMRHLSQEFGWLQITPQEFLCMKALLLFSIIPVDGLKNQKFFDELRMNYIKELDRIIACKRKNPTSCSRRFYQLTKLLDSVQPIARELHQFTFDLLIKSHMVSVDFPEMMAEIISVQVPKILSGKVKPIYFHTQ
How it was run: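 MDA-kb2 cells (MMTV-luciferase, responsive to AR and GR) at 3,000/well, rested 5 h at 37C, 0% CO2, then given compounds plus 0.5 nM R1881 (final) for 16 hr. Luciferase read with ONE-Glo after 30 min at room temperature.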

[19] = molecular target: Androgen receptor (Homo sapiens) (UniProt P10275); assay: qHTS assay to identify small molecule agonists of the androgen receptor (AR) signaling pathway in the presence of an antagonist (AID 1259381; calls by dose curve; note: nearly all actives have a fitted effect of over 15% in size)
How it was run: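 MDA-kb2 cells carrying MMTV-luciferase (AR/GR responsive), 3,000 cells/well, co-treated with 3.0 uM nilutamide final. Compounds at 15 concentrations, 16 hr at 37C without CO2. Luciferase luminescence read after 30 min with ONE-Glo.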

[20] = molecular target: Estrogen receptor (Homo sapiens) (UniProt P03372); assay: qHTS assay to identify small molecule agonists of the estrogen receptor alpha (ER-alpha) signaling pathway in the presence of an antagonist (AID 1259383; calls by dose curve; note: top concentration of the series differs between compounds; nearly all actives have a fitted effect of over 15% in size)
How it was run: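 VM7Luc4E2 cells express endogenous full-length ER-alpha with an ERE-luciferase reporter and were hormone-deprived for 5 days. Compounds at 15 concentrations were added with 10.0nM ICI-182,780 for 22hr at 37C. Luminescence was read with ONE-Glo.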
% is set by controls: 0 for no effect and ±100 for the full control effect.

O=C1c2ccccc2C(=O)c2ccccc21
active: Potency [4] 3.66 µM
inactive: activity change, negative = cytotoxicity [1] 0.424% [at 19 µM] | activity change, negative = inhibition [2] 34.1% [at 19 µM] | outcome [3] | activity change, negative = cytotoxicity [5] -0.295% [at 19 µM] | viability change, negative = cytotoxic [6] 1.77% [at 19 µM] | viability change, negative = cytotoxic [7] -0.095% [at 19 µM] | activity change [8] 1.5% [at 18.9 µM] | activity change, negative = inhibition [9] 17.7% [at 19 µM] | activation [10] 1.09% [at 19 µM] | activity, negative = inhibition [11] 0.94% [at 19 µM] | activity change, negative = cytotoxicity [12] -1.61% [at 19 µM] | activity change, negative = cytotoxicity [13] 3.21% [at 19 µM] | activity change, negative = cytotoxicity [14] -0.678% [at 19 µM] | cAMP activity change [15] -4.84% [at 18.9 µM, hits give high values]

Cc1cc(C)nc(Nc2ccccc2)n1
inactive: outcome [1] | Potency [2] | outcome [5] | Potency [6] | Potency [7] | Potency [9] | Potency [12] | Potency [13] | Potency [14] | Potency [15] | Potency [16]

CCC(=O)c1ccccc1
inactive: outcome [17] | Potency [18] | Potency [2] | Potency [4] | outcome [5] | Potency [6] | Potency [7] | outcome [8] | Potency [9] | outcome [10] | Potency [11] | Potency [12] | Potency [13] | Potency [19] | Potency [20] | Potency [15] | Potency [16]

CCCSC(=O)Cl
inactive: outcome [1] | Potency [2] | Potency [4] | outcome [5] | Potency [6] | Potency [7] | outcome [8] | outcome [10] | Potency [11] | Potency [12] | Potency [14] | Potency [20] | Potency [15]

CC(CC(C#N)(c1ccccc1)c1ccccc1)N(C)C (centres undefined)
inactive: outcome [1] | Potency [4] | outcome [5] | outcome [8] | Potency [9] | outcome [10] | Potency [12] | Potency [20] | Potency [15] | Potency [16]
active: Potency [13] 60.8 µM

OCCSCSCCO
inactive: outcome [1] | Potency [2] | Potency [4] | outcome [5] | Potency [6] | Potency [7] | outcome [8] | Potency [11] | Potency [12] | Potency [13] | Potency [14] | Potency [20] | Potency [15] | Potency [16]

CCCCOP(=O)(O)OCCCC
inactive: outcome [17] | Potency [18] | Potency [2] | Potency [4] | outcome [5] | Potency [7] | outcome [8] | Potency [9] | Potency [11] | Potency [12] | Potency [13] | Potency [19] | Potency [14] | Potency [15] | Potency [16]

CCCCCCBr
inactive: outcome [1] | Potency [4] | outcome [5] | Potency [6] | Potency [7] | Potency [9] | Potency [12] | Potency [13] | Potency [14] | Potency [15]

Cc1ncc(CNC(=O)N(CCCl)N=O)c(N)n1
inactive: outcome [17] | Potency [2] | outcome [3] | Potency [4] | outcome [5] | Potency [6] | Potency [7] | outcome [8] | Potency [9] | Potency [12] | Potency [13] | Potency [14] | Potency [20] | Potency [15] | Potency [16]

CC(=O)CC(c1ccc(Cl)cc1)c1c(O)c2ccccc2oc1=O (centres undefined)
inactive: outcome [1] | Potency [2] | Potency [4] | outcome [5] | Potency [6] | Potency [7] | outcome [8] | Potency [9] | outcome [10] | Potency [11] | Potency [12] | Potency [14] | Potency [20]
